Test results: PubChem BioAssay AID686971 (National Center for Advancing Translational Sciences (NCATS), 2013)
The campaign covered roughly 360,000 compounds. About 7,500 (2.1%) were called active. A call without a number means that no potency is given here. Not shown: some 8% with an inconclusive outcome. The call rests on the fitted dose curve; in most records, active means well fitted cell-killing curve with a large enough effect; inconclusive means small, poorly fitted or top-dose-only effect, or effect the other way, or another doubt; inactive means no such curve, though single readings can be large or run the other way. For the sample, actives were picked, then their nearest neighbours and some compounds at random.

assay: qHTS for induction of synthetic lethality in tumor cells producing 2HG: qHTS for the HT-1080-IDH1KD cell line; settings: HT-1080 IDH1 knockdown viability, ATP luminescence, 48 h; series mostly up to 46.1 µM
Method in brief: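 CellTiter-Glo luminescence after 48 h compound exposure at 37 degrees C of IDH1-knockdown HT-1080 cells in 5% FBS RPMI. %Activity scaled between DMSO wells and cell-free media wells, with curves fitted and assigned curve classes.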
Potency means the concentration at half of the fitted maximal effect.

SMILES	Potency	activity, negative = toxicity
O=C1NC[C@H](CCCCN2C[C@H](Cc3ccc(O)cc3)N(CC3CCCCC3)C(=O)C2=O)N(CCc2ccccc2)C1=O	inactive	
CCOc1cc(/C=N/NC(=O)c2c(C)nc3ccc(Cl)cn23)ccc1O	inactive	
Cc1ccc(NNC(=O)C2CCC2)cc1C	7.31 µM (active)	
Cc1ccc(C)c(NC(=S)NNC(=S)Nc2ccc(C(C)C)cc2)c1	23.1 µM (active)	
CCc1ccc([C@@H]2CC(=O)[C@@H]3CN(S(=O)(=O)c4ccc(C)cc4)[C@H](c4ccc(Cl)cc4)C[C@@H]3N2S(=O)(=O)c2ccc(C)cc2)cc1	inactive	
O=C(Nc1ccc(Cl)cc1)c1csc([C@@H]2O[C@H](CO)[C@H](O)[C@H](O)[C@H]2O)n1	inactive	
CC1(C(=O)NS(=O)(=O)c2cccc(F)c2)CCN1C(=O)c1cccc2ccccc12 (stereo unspecified)	inactive	
O=S1(=O)CC(N2CCN(c3ccccn3)CC2)CN1Cc1ccc(F)cc1 (stereo unspecified)	inactive	
COC(=O)c1ccc2nc(C3CCCCC3)c(Cc3cccc(F)c3)n2c1	inactive	
COCc1[nH]nc2c1C(C1C=CCCC1)C(C#N)=C(N)O2 (stereo unspecified)	11.2 µM (active)	
O=C(COc1ccc(S(=O)(=O)Nc2cccc(C(F)(F)F)c2)cc1)N1CCOCC1	inactive	
Nc1ncnc2c1ncn2[C@@H]1O[C@H](C(=O)N2CCCN(Cc3ccccc3F)CC2)[C@@H](O)[C@H]1O	inactive	
Cn1c(CCN2CCN(c3ccccn3)CC2)nc2cc(NS(=O)(=O)c3ccc(F)cc3)ccc21	inactive	
Cc1ccc(Oc2ccc3c(c2)C(=O)N(c2cccc4cccnc24)C3=O)cc1	inactive	
O=C(Nc1ccc(N2CCOCC2)cc1)c1cccc2c(-c3ccc(F)c(F)c3)coc12	inactive	
Cc1ccc2nc(Nc3ccccc3O)nc(-c3ccccc3)c2c1		-0.715% [at 9.24 µM] (inactive)
O=C(Cc1csc(Nc2nc(=S)[nH]c3ccccc23)n1)NCCCN1CCN(c2cccc(Cl)c2)CC1	20.6 µM (active)	
COC(=O)[C@]12CCCCC=C1N(Cc1ccco1)C(=O)[C@H](CC(=O)NCCCCc1ccccc1)C2	inactive	
CCC(=O)N1CCCC1(C)C(=O)Nc1ccc2c(c1)CCN2C(C)=O (stereo unspecified)	inactive	
O=S(=O)(NCCCc1ccccc1)c1ccc(Br)cc1	inactive	
COc1ccc(-c2nnc(SC(=O)N3c4ccccc4Sc4ccccc43)o2)cc1	11.2 µM (active)	

SMILES	Potency	activity, negative = toxicity
O=C(Nc1ccc2c(c1)OCCO2)c1ccoc1	inactive	
COc1ccc(CCNC(=O)CN(c2ccccc2)S(=O)(=O)c2ccccc2)cc1	inactive	
CCNC(=S)Nc1ccc2c(c1)c(=O)n(C)n2Cc1ccc(Cl)cc1	inactive	
O=C(NCc1cccnc1)C(=O)Nc1nc(-c2ccccc2)cs1	4.61 µM (active)	
CC1(C(=O)NCc2ccccc2)CSCC(=O)N1CCCN1CCOCC1 (stereo unspecified)	inactive	
COc1cccc(/C=N/Nc2ccc(S(=O)(=O)Nc3ccccc3C(=O)O)cc2[N+](=O)[O-])c1O	inactive	
COc1cccc(C(NC(C)=O)c2nc(-c3ccccc3OC)cs2)c1 (stereo unspecified)	inactive	
COc1ccccc1CNC(=O)c1cc(-c2cc(F)ccc2OC)n[nH]1	inactive	
O=c1cc(CN2CCCCCCC2)c2c(ccc3ccccc32)o1	inactive	
Cc1c(NC(=O)COC(=O)/C=C/c2cccc(F)c2)c(=O)n(-c2ccccc2)n1C	inactive	
N#CCSc1nc(-c2ccccc2)nc2ccc(F)cc12	inactive	
CC(=O)Nc1ccc(S(=O)(=O)N(C)c2nc3ccccc3nc2Cl)cc1	inactive	
CCN1CCC(O)(/C=C/c2ccc(C)cc2)C(C(=O)/C=C/c2ccc(C)cc2)C1 (stereo unspecified)	11.6 µM (active)	
COc1ccc(-c2cc(NC=O)c3ncc(-c4ccccc4)n3c2)cc1OC	16.4 µM (active)	
Cc1cc(Cl)ccc1C(=O)C1CCCN(C(=O)c2ccc3c(c2)OCO3)C1 (stereo unspecified)	inactive	
Cc1cccc(N(Cc2ccccc2)C(=O)c2ccccc2F)c1	inactive	
COc1ccc(NC(=O)N(C)C[C@@H]2OCc3cn(nn3)CCCC(=O)N([C@H](C)CO)C[C@H]2C)c(OC)c1	inactive	
C/C(=N\NC(=O)c1ccoc1C)c1ccccc1O	13 µM (active)	
COc1ccc(-c2csc(C(O)c3cccc(Cl)c3)n2)cn1 (stereo unspecified)	inactive	
CCCCc1ccc(S(=O)(=O)NC(=O)C2(C)CCN2C(=O)c2c(C)noc2C)cc1 (stereo unspecified)	inactive	
C[C@@H]1CN([C@@H](C)CO)C(=O)c2cc(Br)cnc2O[C@H]1CN(C)Cc1ccc(-c2ccccc2)cc1	inactive	

SMILES	Potency	activity, negative = toxicity
C[C@H](NC(=O)[C@@H]1CCCN1C(=O)[C@@H]1CCCN1C(=O)c1ccccc1)c1ccccc1	inactive	
CS(=O)(=O)Nc1ccc(C(=O)N2CCCC2)cc1	inactive	
COc1ccc(-c2nn(-c3ccccc3)cc2/C=C\C(=O)N2CCOCC2)cc1[N+](=O)[O-]	inactive	
Cc1ccc(S(=O)(=O)N2C[C@@H](C)[C@]3(C2)[C@H](O)[C@H](OC(=O)NCc2ccccc2)C[C@H]2C(=O)N(c4ccccc4)C(=O)[C@H]23)cc1	inactive	
O=C(Oc1ccc([N+](=O)[O-])cc1)c1ccc2ccccc2n1	inactive	
O=C(CSc1nnc(-c2ccccn2)n1-c1ccccc1)Nc1ccc2c(c1)OCO2	23.1 µM (active)	
Nc1ncnc2c1ncn2[C@@H]1O[C@H](C(=O)NCC(F)(F)F)[C@@H](O)[C@H]1O	inactive	
COc1ccc(C(=O)Nc2ccccc2C(=O)N2CCN(c3ccccc3)CC2)cc1	inactive	
COc1cc(NC(=O)c2cc(-c3ccc(F)cc3OC(C)C)n[nH]2)cc(OC)c1OC	inactive	
CC(C)(O)C(=O)NN(C(=O)c1ccccc1)c1cccc(Br)c1	inactive	
CC[C@@H]1CC2=C(C(=O)OC(C)(C)O2)[C@@H](CC)O1	inactive	
COc1cc(C(=O)N2CCOC23CCN(Cc2ccccc2)CC3)cc(OC)c1OC	inactive	
CCOC(=O)N1C(=O)C[C@](Sc2ccc(C)cc2)(C(=O)OC)[C@H]1c1ccccc1	inactive	
C[C@@H]1CN([C@H](C)CO)C(=O)CCCn2cc(nn2)CO[C@H]1CN(C)S(=O)(=O)c1ccc(Oc2ccccc2)nc1	inactive	
Cc1cc(C(=O)CCl)c(C)n1CC1COc2ccccc2O1 (stereo unspecified)	14.6 µM (active)	
COc1ccccc1NC(=O)[C@H](COCc1ccccc1)NC(=O)OC(C)(C)C	inactive	
Cn1c(NCc2cccnc2)nc2cc(-c3ccc(F)cc3)sc2c1=O	inactive	
Cc1cc(S(=O)(=O)Nc2ccc(C(=O)NCC(c3ccco3)N3CCCC3)cc2)ccc1F (stereo unspecified)	inactive	
O=C(NCCN1CCOCC1)C1CCN(S(=O)(=O)c2ccccc2)CC1	inactive	
